This note sets out measurements from PubChem BioAssay.

The structures appear in SMILES notation. Values without a mark were called inactive.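 How the source made its calls: active means RAM network inhibition above 8.4% in each of two replicates, 3 SD over the compound average; inconclusive means above 8.4% inhibition in only one replicate; inactive means 8.4% inhibition or less in each replicate.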

A short description of this test: RAM signaling pathway blockade in yeast – S. cerevisiae, Pdr1DBD-CYC8 efflux-inhibited sensitized strain, primary screen (AID 1298).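 Further: 0% = DMSO untreated cells without growth and 100% = 10 µM 1-NA-PP1 full growth; higher means more yeast growth rescued from 5-FOA killing.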 The following applies: S. cerevisiae cbk1-as DSE1-URA3 strain, 5-FOA growth OD615, 2 d; at 50 µM; active compounds read high.
With `Cc1cc(C)c(C)c(S(=O)(=O)Nc2ccccc2C(=O)NCCCn2ccnc2)c1C`, the RAM network inhibition is 0.27%. Under `COc1ccc(N2CCN(CCCNC(=O)CCCn3c(=O)[nH]c4ccsc4c3=O)CC2)cc1` stands 9.35%; under `CC12COC3(C(=O)Nc4cccnc4)CC1CCC32C` (stereo not given), 2.55%. The value for `CCOC(=O)C1CCN(C(=O)c2ccc(NC(=O)C3CCCO3)cc2)CC1` (stereo not given) was 3.28%; that for `O=C(CSc1oc(-c2ccc(F)cc2)nc1S(=O)(=O)c1ccccc1)NCC1CCCO1` (stereo not given) was 6.86%; that for `O=C(NCC1COc2ccccc2O1)c1ccc(NC(=O)C2CCCO2)cc1` (stereo not given) was 8.99%.

Consider `COc1ccc(N2CCN(CCNC(=O)c3ccc(NC(=O)C4CCCO4)cc3)CC2)cc1` (stereo not given), for which the RAM network inhibition was 7.42%. Under `CC(C)N(C(=O)C1CC(=O)OC12CCCCC2)C(C)C` (stereo not given) stands 0.1%. The value for `Cn1nnc2c(NCc3ccco3)nccc21` was 0.93%. As to `CCCCNC(=O)c1ccc(NC(=O)C2CCCO2)cc1` (stereo not given), the RAM network inhibition is 3.01%. Under `CC1Cc2ccccc2N1C(=O)CCS(=O)(=O)c1cccc2nonc12` (stereo not given) stands 3.48%; under `O=C(NCc1cccs1)C1CCCN(S(=O)(=O)c2ccc3c(c2)OCO3)C1` (stereo not given), 3.17%; under `O=C(CCCOc1ccccc1)Nc1nnc(C2CCCO2)s1` (stereo not given), 8.72%. The value for `CC(C)Sc1nc(NCc2ccco2)c2c3c(sc2n1)COC(C)(C)C3` was 7.33%; that for `CC(=O)c1c(C)n(-c2ccc(N(C)C)cc2)c2ccc(OCC(N)=O)cc12` was 6.29%; that for `O=C(CS(=O)(=O)c1c[nH]c2ccccc12)Nc1ccc2c(c1)OCCO2` was 1.93%. The value for `CCn1cc(C(=O)N2CCN(c3ccccn3)CC2)c2cc(OC)c(OC)cc2c1=O` was 6.02%; that for `CCCCNC(=O)C1C2C=CC3(CN(Cc4ccc(C)cc4)C(=O)C13)O2` (stereo not given) was 0.67%. For `COc1ccc(CNC(=O)c2ccc(NC(=O)C3CCCO3)cc2)cc1` (stereo not given), the RAM network inhibition was 8.83%. Under `O=C(CNC(=O)Cn1ccc2ccccc2c1=O)NCCCN1CCN(c2cccc(Cl)c2)CC1` stands 2.03%. Under `CCN1CCN(Cc2nc3c(c(=O)n(C)c(=O)n3C)n2CCCc2ccccc2)CC1` stands 7.54%; under `COCc1cc(=O)n2c(-c3ccccc3OC)n[nH]c2n1`, 9.13%; under `Cc1ccccc1C(=O)Nc1nnc(-c2ccc(F)cc2)o1`, 4.65%. On to `COc1ccc(-c2cc(NCCc3ccncc3)n3ncnc3n2)cc1`, for which the RAM network inhibition was 7.01%. The value for `CCN(CC)c1ccc(NC(=O)c2ccc(NC(=O)C3CCCO3)cc2)c(C)c1` (stereo not given) was 6.65%; that for `CCC1(C)Cc2c(sc3c2c2ncnn2c2nnc(SCC(=O)NCc4ccco4)n32)CO1` (stereo not given) was 1.87%; that for `CCN(Cc1ccncc1)C(=O)c1cccc(S(=O)(=O)N2CCOCC2)c1` was 9.82%. Under `CC(C)c1ccc(-c2nc(N3CCCC3)nc3n[nH]c(N)c23)cc1` stands 10.8%; under `CCOC(=O)N1CCN(C(=O)CCc2nc3sc4c(c3c(=O)[nH]2)CCCC4)CC1`, 3.99%. The value for `COc1ccc(-c2nc(N3CCOCC3)nc3n[nH]c(N)c23)cc1` was 3.37%; that for `OC(COCc1cccs1)CN1CCN(c2ccccn2)CC1` (stereo not given) was 4.89%; that for `CCOC(=O)c1cc(NC(=O)OC)c(C)nc1C` was 3.38%. Turning to `COc1cc(-c2nc3cnccn3c2Nc2ccc3c(c2)OCCO3)ccc1O`, the RAM network inhibition is 11.8%. On to `CN1CCc2c(sc3c2c(=O)n(-c2ccc(Cl)cc2)c2nncn32)C1`, for which the RAM network inhibition was 2.09%. The value for `C(=N\c1nccs1)/c1c[nH]c2ccccc12` was 3.02%; that for `CCN1CCN(Cc2nc3c(c(=O)n(C)c(=O)n3C)n2C(C)C(C)=O)CC1` (stereo not given) was 4.46%. The value for `CCCCn1c(C(C)NC(=O)c2cccs2)nc2ccccc21` (stereo not given) was 3.28%; that for `CCn1cc(C(=O)NCc2cccnc2)c2cc(OC)c(OC)cc2c1=O` was 7.22%. Under `O=C1C(Cl)=C(Nc2ccccc2O)C(=O)N1c1ccccc1` stands 5.61%; under `O=C(NCc1nc2ccccc2[nH]1)c1ccc(S(=O)(=O)N2CCOCC2)cc1`, 3.06%.
